According to PubChem BioAssay (EPA / NIEHS):
Where “and” joins values, the source holds several entries; their conditions need not be identical. Equal entries are not always repeated. Where a structure was tested more than once in an assay, its records may differ in their call. Calls of active or inactive are those of the source. How the source made its calls: active means hit-call score of the fitted dose curve at least 0.9, where 1 is the maximum; inactive means score below 0.9.

Experiment: ATG_GATA_CIS: Attagene CIS-FACTORIAL HepG2 Assay for human GATA Binding Protein (AID 2282944)
Details: HepG2 GATA cis-element reporter, Attagene multiplex mRNA; actives raise or lower the signal
Summary of the method: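 Cells: HepG2, transiently transfected with cis-regulated reporter transcription units. Exposure: 24 h. Detection: RT-PCR plus capillary electrophoresis of FAM-labeled fragments. Analysis: bidirectional, DMSO as baseline.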

Row | SMILES | outcome
1 | NC(N)=NC(N)=NCCc1ccccc1 | inactive
2 | CC/C=C\CCOC(=O)C(C)C | inactive
3 | CC(C)=CCCC(C)=CC(=O)O | inactive
4 | CCC=C(C)C=O | inactive
5 | C=C1CC[C@H]2O[C@]2(C)CC[C@@H]2[C@@H]1CC2(C)C | inactive
6 | CCC(=O)OC/C=C(\C)CCC=C(C)C | inactive
7 | CCO[Si](CCC#N)(OCC)OCC | inactive
8 | CC(C)(O)CCc1ccccc1 | inactive
9 | CC(=O)C1C(=O)C=C(C)OC1=O (stereo not drawn) | inactive
10 | CCc1cccc(O)c1 | inactive
11 | CC(CO)(CO)[N+](=O)[O-] | inactive
12 | C[C@H](CCC(=O)O)[C@H]1CC[C@H]2[C@@H]3CC[C@@H]4C[C@H](O)CC[C@]4(C)[C@H]3CC[C@]12C | inactive
13 | CCC(C)(C)C1CCC(OC)CC1 (stereo not drawn) | inactive
14 | C=CC(=O)OCC(CO)(COC(=O)C=C)COC(=O)C=C | inactive
15 | CN(C)c1ccc(C=O)cc1 | inactive
16 | CC1=CCC(C(C)(C)O)CC1 (stereo not drawn) | inactive
17 | CC(=O)CC(=O)N(C)C | inactive

Row | SMILES | outcome
18 | CCCc1ccc(O)cc1 | inactive
19 | C=C1CC/C=C(\C)CC[C@@H]2[C@@H]1CC2(C)C | inactive
20 | C=CC(C)(CCC=C(C)C)OC(=O)CC (stereo not drawn) | inactive
21 | CCCCCCCCCCOC(=O)c1ccccc1C(=O)OCCCCCCCC | inactive
22 | CC(O)COCC(C)O (stereo not drawn) | inactive
23 | O=C1CCCCCCCCCCCC(=O)OCCO1 | inactive
24 | NC(=O)c1c(Cl)cccc1Cl | inactive
25 | c1ccc2c(c1)-c1ccc3ccc4cccc5cc-2c1c3c45 | inactive
26 | CC1=C(C=O)C(C)(C)CCC1 | inactive
27 | CC(C)OB(OC(C)C)OC(C)C | inactive
28 | COc1ccc2[nH]cc(CCNC(C)=O)c2c1 | inactive
29 | CCC(=O)OCC=Cc1ccccc1 | inactive
30 | CC(C)CCOC(=O)CC(C)C | inactive
31 | O=c1cc[nH]cc1 | inactive
32 | CCC(C)(CCCC(C)C)OC(C)=O (stereo not drawn) | inactive
33 | O=C1OCc2ccccc21 | inactive

Experiment: ATG_GLI_CIS: Attagene CIS-FACTORIAL HepG2 Assay for human Zinc Finger Protein GLI1 (AID 2282945)
Details: HepG2, Attagene cis-factorial reporter mRNA, GLI element; actives raise or lower the signal
Summary of the method: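 HepG2 cells transiently transfected with cis-promoter multiplexed reporter units report endogenous transcription factor activity. After 24 h chemical exposure, reporter mRNA was quantified by RT-PCR, 6-FAM labelling, HpaI digestion and capillary electrophoresis, with bidirectional fitting against DMSO.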

Row | SMILES | outcome | AC50
34 | NC(N)=NC(N)=NCCc1ccccc1 | inactive | 
35 | CC/C=C\CCOC(=O)C(C)C | inactive | 
36 | CC(C)=CCCC(C)=CC(=O)O | inactive | 
37 | CCC=C(C)C=O | inactive | 
38 | C=C1CC[C@H]2O[C@]2(C)CC[C@@H]2[C@@H]1CC2(C)C | inactive | 
39 | CCC(=O)OC/C=C(\C)CCC=C(C)C | inactive | 
40 | CCO[Si](CCC#N)(OCC)OCC | inactive | 
41 | CC(C)(O)CCc1ccccc1 | inactive | 
42 | CC(=O)C1C(=O)C=C(C)OC1=O (stereo not drawn) | inactive | 
43 | CCc1cccc(O)c1 | inactive | 
44 | CC(CO)(CO)[N+](=O)[O-] | inactive | 
45 | C[C@H](CCC(=O)O)[C@H]1CC[C@H]2[C@@H]3CC[C@@H]4C[C@H](O)CC[C@]4(C)[C@H]3CC[C@]12C | inactive | 
46 | CCC(C)(C)C1CCC(OC)CC1 (stereo not drawn) | inactive | 
47 | C=CC(=O)OCC(CO)(COC(=O)C=C)COC(=O)C=C | inactive | 
48 | CN(C)c1ccc(C=O)cc1 | inactive | 
49 | CC1=CCC(C(C)(C)O)CC1 (stereo not drawn) | inactive | 
50 | CC(=O)CC(=O)N(C)C | inactive | 

Row | SMILES | outcome | AC50
51 | CCCc1ccc(O)cc1 | inactive | 
52 | C=C1CC/C=C(\C)CC[C@@H]2[C@@H]1CC2(C)C | inactive | 
53 | C=CC(C)(CCC=C(C)C)OC(=O)CC (stereo not drawn) | inactive | 
54 | CCCCCCCCCCOC(=O)c1ccccc1C(=O)OCCCCCCCC | inactive | 
55 | CC(O)COCC(C)O (stereo not drawn) | inactive | 
56 | O=C1CCCCCCCCCCCC(=O)OCCO1 | inactive | 
57 | NC(=O)c1c(Cl)cccc1Cl | inactive | 
58 | c1ccc2c(c1)-c1ccc3ccc4cccc5cc-2c1c3c45 | inactive | 
59 | CC1=C(C=O)C(C)(C)CCC1 | inactive | 
60 | CC(C)OB(OC(C)C)OC(C)C | inactive | 
61 | COc1ccc2[nH]cc(CCNC(C)=O)c2c1 | inactive | 
62 | CCC(=O)OCC=Cc1ccccc1 | inactive | 
63 | CC(C)CCOC(=O)CC(C)C | inactive | 
64 | C#C[C@]1(O)CC[C@H]2[C@@H]3CCc4cc(O)ccc4[C@H]3CC[C@@]21C | inactive | 98.4 µM (active) and 72.2 µM (active) and 62.4 µM (active)
65 | O=c1cc[nH]cc1 | inactive | 
66 | CCC(C)(CCCC(C)C)OC(C)=O (stereo not drawn) | inactive | 
67 | O=C1OCc2ccccc21 | inactive | 
